Compounds with a hit are over-represented: about 4.8% of the library has one in this group of screens.
USP1-UAF1 inh = inhibitors of human USP1/UAF1 deubiquitinase; O94782; recombinant USP1/UAF1, Ub-Rhodamine cleavage fluorescence; Potency, µM (top dose mostly 57.1 µM), usual class: inhibitors; actives 0.23% (n = 390,000); AID 743255; note: nearly all actives have a fitted effect of over 60% in size
Target sequence (O94782 whole entry, looked up): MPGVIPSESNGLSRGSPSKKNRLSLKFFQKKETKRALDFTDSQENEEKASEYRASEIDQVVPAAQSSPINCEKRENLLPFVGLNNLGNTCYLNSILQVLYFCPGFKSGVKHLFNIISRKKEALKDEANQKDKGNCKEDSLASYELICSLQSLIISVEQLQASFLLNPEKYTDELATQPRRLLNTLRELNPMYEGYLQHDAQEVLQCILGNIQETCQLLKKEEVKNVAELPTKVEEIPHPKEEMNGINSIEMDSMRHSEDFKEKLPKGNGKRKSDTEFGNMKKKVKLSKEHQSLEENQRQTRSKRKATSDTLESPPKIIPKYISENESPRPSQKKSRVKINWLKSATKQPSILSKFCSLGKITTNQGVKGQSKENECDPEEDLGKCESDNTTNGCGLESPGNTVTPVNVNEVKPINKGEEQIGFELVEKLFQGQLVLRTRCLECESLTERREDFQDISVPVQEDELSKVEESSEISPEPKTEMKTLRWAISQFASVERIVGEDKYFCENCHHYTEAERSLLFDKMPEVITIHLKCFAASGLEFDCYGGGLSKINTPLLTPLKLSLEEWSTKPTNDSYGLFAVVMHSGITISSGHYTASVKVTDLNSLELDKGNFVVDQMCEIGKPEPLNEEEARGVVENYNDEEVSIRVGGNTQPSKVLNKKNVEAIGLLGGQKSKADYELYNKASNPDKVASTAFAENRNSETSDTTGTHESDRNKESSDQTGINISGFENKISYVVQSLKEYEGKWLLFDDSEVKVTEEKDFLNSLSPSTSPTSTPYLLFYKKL
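Step one: compound is pinned into 1nM USP1/UAF1 in HEPES pH 7.8 buffer with TCEP. Step two: 15 min room-temperature incubation. Step three: Ub-Rho (150nM final) starts cleavage, tracked by fluorescence over six one-minute reads.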
ATXN2 expr inh = reduces ATXN2 reporter expression in HEK-293 cells. HEK-293 ATXN2-luciferase reporter, luminescence, 24 h. Potency, µM (titrated, usually from 57 µM), hits mostly inhibitors. actives 0.72% (n = 360,000). AID 1745845; note: nearly all actives have a fitted effect of over 55% in size
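ATXN2-luciferase reporter cells (luciferase flanked by upstream and downstream ATXN2 gene portions) were treated 24 h at 37 °C with compounds at up to 57 uM. SteadyGlo luminescence gave expression; GF-AFC fluorescence gave viability.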
USP2a inh = blocks human ubiquitin-specific protease USP2a; O75604; USP2 core, Ub-CHOP2 coupled fluorogenic reporter, 485/531; Potency, µM (top dose mostly 38.3 µM), actives largely listed as inhibitors; actives 0.01% (n = 330,000)
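USP2 core (10nM final) preincubated 30min RT with compound in 20mM Tris-HCl pH 8.0, 2mM CaCl2, 2mM beta-mercaptoethanol, 0.05% CHAPS; 25nM Ub-CHOP2 plus 25nM reporter substrate added, fluorescence (Ex485/Em531) read after 60min.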
S2 tox = viability counter-screen for ATXN expression inhibitors. actives 0.49% (n = 400,000). AID 651635. S2 cells (HEK-293 line with an ATXN2-luciferase reporter) viability, CellTiter-Fluor protease fluorescence, 24 h. Potency, µM (doses to about 56.7 µM), most hits filed as cytotoxic; note: nearly all actives have a fitted effect of over 40% in size
IL-1B inflam inh = inflammasome signaling inhibition, IL-1 beta readout; THP-1 LPS/ATP IL-1B secretion, AlphaLISA, 16 h; stronger effect = lower value; activity change, % at 57.5 µM; actives 4.7% (n = 360,000); AID 743279; in the data active = activity change below about -50%; inconclusive = mostly about -30% to -49%
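THP-1 cells pretreated 1 hr with compounds (up to 57.5 uM final), then stimulated with LPS (250 ng/mL final) plus ATP (1.25 mM final); secreted IL-1B measured by AlphaLISA after 16 hr, decreased signal indicating inhibition.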
Hits are given with their value; 0 = inactive; ? = inconclusive; - = no result shown; [ ] = remark or other dose. Unless noted, calls come from the whole dose curve; as a rule, active = well fitted curve in the direction sought with a large enough effect; inconclusive = small, poorly fitted or top-dose-only effect, or another doubt; inactive = no such curve, though single readings can be large; an effect the other way counts as inactive or inconclusive.

SMILES | USP1-UAF1 inh | ATXN2 expr inh | USP2a inh | S2 tox | IL-1B inflam inh
CCOC(=O)CCC(NC(=O)c1ccc(Nc2nc3ccccc3nc2C(=O)OCC)cc1)C(=O)OCC (stereo not drawn) | 0 | 27µM | - | 30µM | 0
O=C(C1=C[C@H](c2ccc3c(c2)OCO3)C[C@H](OCc2ccc(CO)cc2)O1)N1CCN(Cc2ccc3c(c2)OCO3)CC1 | 0 | 0 | 0 | 0 | ?
CCCCNC(=O)C1(C)CCN1C(=O)c1oc2ccccc2c1C (stereo not drawn) | - | 0 | - | 0 | 0
C/C(=N\N=C(N)N)c1ccc(Cl)cc1Cl | 0 | ? | 0 | 0 | -92
CCN(CC)C(=O)/C(=C\c1cccc([N+](=O)[O-])c1)NC(=O)c1ccco1 | 0 | 0 | 0 | ? | 0
O=C(Nc1ccc(N2CCN(Cc3ccccc3F)CC2)cc1)c1ccc([N+](=O)[O-])o1 | 0 | 0 | 0 | 0 | -103
CC(C)(C)c1ccc(C(=O)N2CCC(C(=O)c3ccccc3)CC2)cc1 | 0 | 0 | 0 | 0 | -75
CC(C)(O)c1[nH]c2ccc(C#N)cc2c1C(C)(C)O | 0 | 0 | 0 | 0 | 0
O=C(Cn1nc(CNc2ccc(Cl)cc2)[n+]2c1CCCCC2)c1ccc(Br)cc1 | 0 | 0 | 0 | 0 | -52
CN1CCN(c2ncc(-c3cc(Cl)cc(Cl)c3Cl)c(N)n2)CC1 | - | 0 | - | - | -
Cc1cc(Cl)cc(C)c1OCCOCCNCc1ccccc1 | 0 | - | 0 | ? | ?
CN(c1nc(-c2ccc(Br)cc2)cs1)C1CCS(=O)(=O)C1 (stereo not drawn) | ? | 0[11.3 µM] | 0 | 0 | -76.8
Cc1ccc(-n2sc3cc(F)ccc3c2=O)c(C)c1 | ? | ? | - | 22µM | -103
Cc1cc(C)c(C)c(OCCNCc2ccccc2)c1 | 0 | 0 | 0 | ? | -93.3
COc1ccc(C2c3c(-c4ccccc4O)n[nH]c3C(=O)N2CCc2ccc(OC)c(OC)c2)cc1 (stereo not drawn) | 0 | 0 | 0 | ? | -51.4
O=c1c(O)c(-c2cccs2)oc2ccc(Cl)cc12 | 25µM | 0 | ? | - | 0
Cc1cccc(NC(=O)Nc2ccc(Oc3c(F)c(F)c(F)c(F)c3F)cc2)c1 | 0 | 0 | 0 | 0 | 0
COCc1c(C(=O)N2CCN(C3CCCC3)CC2)cnn1-c1ncc2c(n1)-c1ccccc1CCC2 | - | - | - | 0 | -
CC1(C)C=C2C(=NN(c3ccccc3)C(N)=C2C#N)CO1 | 4.5µM | 0 | 0 | 0 | 0
CCC1CN(CCNC(=O)C(C)(C)O)Cc2cc(OC)ccc2O1 (stereo not drawn) | - | - | - | 0 | -
COc1ccc(N2CC(NC(=O)c3ccco3)CC2=O)cc1OC (stereo not drawn) | 0 | 0 | - | 0 | -
CCN(CC)CCn1c(=N)n(CC(O)COc2cccc(C)c2)c2ccccc21 (stereo not drawn) | 0 | 0[11.3 µM] | 0 | ? | -67.1
CCOC(=O)C1=CN(Cc2cccc(F)c2)S(=O)(=O)N(CC)C1c1ccccc1 (stereo not drawn) | 0 | 0 | 0 | 0 | 0
CCOc1ccc2nc(N/C(N)=N/C(=S)Nc3cccc(OC)c3)nc(C)c2c1 | 0 | 0 | 0 | ? | -55
O=S1(=O)CCN(C2CCCC2)CC1 | 0 | - | - | 0 | 0
SMILES | USP1-UAF1 inh | ATXN2 expr inh | USP2a inh | S2 tox | IL-1B inflam inh
CCOc1ccc(-c2nc(C#N)c(N3CCN(C)CC3)o2)cc1 | 0 | 0 | 0 | 0 | ?
COc1cccc2c1OCC(C(=O)OCc1cccnc1)=C2 | 0 | 0 | 0 | ? | -52.6
O=C[C@H](O)[C@@H](O)[C@H](O)[C@H](O)CO | - | - | - | 0 | -
COc1ccccc1NC(=O)CSc1nnc(NC(=O)Nc2ccc(C)cc2)s1 | 0 | - | - | - | -
Cc1ccc(-c2nnc(N3CCN(S(C)(=O)=O)CC3)c3ccccc23)cc1 | 0 | 0 | 0 | 0 | -59
COc1ccc(C(=O)N/C(=C\c2ccc(Cl)cc2)C(=O)NCCN2CCOCC2)cc1 | 0 | - | - | 0 | 0
NS(=O)(=O)c1ccc(Nc2nc(-c3cccnc3)cs2)cc1 | 0 | 0 | 0 | 0 | 0
O=C(CSc1c2c(nc3ccccc13)CCC2)Nc1ccc(F)cc1F | 0 | - | - | - | -
